Values joined by “and” are separate entries in the source; they are usually repeats but may differ in a detail not shown here. Equal entries are not always repeated. Active and inactive are the calls of the source. The calls were made as follows: active = hit-call score of the fitted dose curve at least 0.9, where 1 is the maximum; inconclusive = response in the unintended direction; inactive = score below 0.9.

Sequence of rat CYP2A2, Cyp2a2 (gene 24895) (P15149 whole entry, looked up): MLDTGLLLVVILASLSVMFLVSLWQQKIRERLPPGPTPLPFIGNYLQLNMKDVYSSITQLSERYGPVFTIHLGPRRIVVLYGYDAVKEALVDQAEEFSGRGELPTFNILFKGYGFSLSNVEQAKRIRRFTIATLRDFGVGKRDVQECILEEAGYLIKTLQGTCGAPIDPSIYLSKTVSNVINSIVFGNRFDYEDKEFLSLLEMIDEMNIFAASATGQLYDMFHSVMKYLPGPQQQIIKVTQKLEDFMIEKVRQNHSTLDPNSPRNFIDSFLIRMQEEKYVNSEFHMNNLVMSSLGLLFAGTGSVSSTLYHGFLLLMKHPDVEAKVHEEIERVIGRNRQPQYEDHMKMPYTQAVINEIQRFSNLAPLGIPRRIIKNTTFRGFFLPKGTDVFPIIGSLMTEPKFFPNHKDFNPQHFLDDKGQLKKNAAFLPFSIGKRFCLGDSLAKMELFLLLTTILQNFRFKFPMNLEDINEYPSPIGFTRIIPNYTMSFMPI

This assay has as its target rat CYP2A2, Cyp2a2 (gene 24895) (UniProt P15149). Put plainly: NVS_ADME_rCYP2A2: NovaScreen (NVS) CYP450-related Enzyme Activity (ADME) Assay for rat CYP2A2 (AID 2283116). The procedure:
NVS_ADME_rCYP2A2 is a biochemical, single-readout assay that uses extracted gene-proteins in a cell-free assay. Measurements were taken 0.2 hour after chemical dosing in a 96-well plate.NVS_ADME_rCYP2A2 is one of one assay component(s) measured or calculated from the NVS_ADME_rCYP2A2 assay. It is designed to make measurements of enzyme activity, a form of enzyme reporter, as detected with fluorescence intensity signals by Fluorescence technology.Data from the assay component NVS_ADME_rCYP2A2 was analyzed into 1 assay endpoint. This assay endpoint, NVS_ADME_rCYP2A2, was analyzed in the positive analysis fitting direction relative to Acetonitrile as the negative control and baseline of activity. Using a type of enzyme reporter, loss-of-signal activity can be used to understand changes in the enzymatic activity as they relate to the gene Cyp2a2. Furthermore, this assay endpoint can be referred to as a primary readout, because this assay has produced multiple assay endpoints where this one serves a enzymatic activity function. To generalize the intended target to other relatable targets, this assay endpoint is annotated to the cyp intended target family, where the subfamily is xenobiotic metabolism.
Binding assays used specific radioligands (tritiated, iodinated) with non-radioactive competitive displacement ligands in agonist or antagonist protocols (as indicated) and various reference compounds and inhibitors to titrate specific binding to receptors and transporters. Most enzyme assays (CYPs, kinases, phosphatases, proteases, HDACs) used recombinant protein and specific substrates (fluorescence mostly, some colorimetric and radioactive) and inhibitors, followed by a biochemical separation of substrate and product. All assays for the biochemical HTS were initially run in duplicate at a single concentration (10 uM for CYP450 assays and 25 uM for all others). Assay-chemical combinations meeting a pre-defined threshold (e.g., 30% inhibition and other criteria defined below) were then run in singleton concentration-response format with maximum concentration of 20 uM for CYPs and 50 uM for all others. Each assay was run with positive and negative controls, and concurrent controls on every plate. The follow-up (secondary) screen tested active chemical-pairs in concentration series, as well as a few additional assays not tested in the primary screen, some selected negative inactives, and several cases re-run in the concentration series for confirmatory purposes.
With `CCOP(=S)(OCC)Oc1ccc2c(C)c(Cl)c(=O)oc2c1`, the compound was called inactive. The same measure, in the same setting: the value for `C=C(C)[C@H]1Cc2c(ccc3c2O[C@@H]2COc4cc(OC)c(OC)cc4[C@@H]2C3=O)O1` was “inactive”.

On to `CCOC(=O)CC(SP(=O)(OC)OC)C(=O)OCC` (centres undefined), for which the call was inactive.

As usually defined, the AC50 is the concentration at which the activity in the assay is half-maximal. For the compound `CC(C1CC1)C(O)(Cn1cncn1)c1ccc(Cl)cc1` (centres undefined), the AC50 is 56.8 nM (active) and 76.2 nM (active). With `C#CCC1=C(C)C(OC(=O)C2C(C=C(C)C)C2(C)C)CC1=O` (centres undefined), the AC50 was 3.46 µM (active). The same measure, in the same setting: the value for `CC[C@H](C)[C@H]1O[C@]2(C=C[C@@H]1C)C[C@@H]1C[C@@H](C/C=C(\C)[C@@H](O[C@H]3C[C@H](OC)[C@@H](O[C@H]4C[C@H](OC)[C@@H](NC)[C@H](C)O4)[C@H](C)O3)[C@@H](C)/C=C/C=C3\CO[C@@H]4[C@H](O)C(C)=C[C@@H](C(=O)O1)[C@]34O)O2` was 1.65 µM (active). Take `CC(C)N(C(=O)SCC(Cl)=C(Cl)Cl)C(C)C`: the compound was called inactive.

Consider `CCc1cccc(C)c1N(C(=O)CCl)C(C)COC` (centres undefined), for which the AC50 is 5.57 µM (active). `C[Si](Cn1cncn1)(c1ccc(F)cc1)c1ccc(F)cc1`: the AC50 was 0.0595 µM (active). The same measure, in the same setting: the value for `CCCCOC(=O)c1ccccc1C(=O)O` was 2.6 µM (active); that for `Nc1c(Cl)cc([N+](=O)[O-])cc1Cl` was 0.113 µM (active); that for `FC(F)C(F)(F)OCC(Cn1cncn1)c1ccc(Cl)cc1Cl` (centres undefined) was 0.074 µM (active). With `CCCOCC(=Nc1ccc(Cl)cc1C(F)(F)F)n1ccnc1`, the concentration at half-maximal activity (AC50) is 0.0294 µM (active). For the compound `CCC(=NOC/C=C/Cl)C1=C(O)CC(C2CCOCC2)CC1=O` (centres undefined), the call was inactive.

For the origin of these results see PubChem BioAssay (EPA / NIEHS).
